According to PubChem BioAssay AID743269 (The Scripps Research Institute Molecular Screening Center, 2014):
Hit rate of the full screen: of about 370,000 compounds, about 2,400 (0.65%) were called active.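 How the source made its calls: active means inhibition above the screen-wide mean plus 3 SD (cut at about 13% in these data); inactive means the rest.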 This excerpt belongs to a sample that is enriched for actives.

test system: HIV-1 integrase (with human LEDGF/p75); assay: blockers of LEDGF/p75-dependent integrase strand transfer – biochemical, TR-FRET, high throughput, primary screen (AID 743269); conditions: TR-FRET IN-LEDGF/p75 DNA integration, Eu/Cy5; at 3.7 µM; hits give high values;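 further: signal is the Cy5 over europium emission ratio at 671 and 618 nm; 0% = plate median of compound wells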

inhibition, active:
Cc1ccc(C(=O)NC(=S)Nc2ccc3[nH]c(=O)[nH]c3c2)cc1C 16.7%, CCCCNC(=O)OC1CC2CC1[C@H]1CCCCN1C2=O (stereo not given in full) 25.4%, Cc1ccc(-c2cnc(NC(=O)CCC(=O)N(C)Cc3ccccc3)n2C)cc1 38.1%, NC1=NN(c2cccc(C(=O)O)c2)C(=O)C1 13.8%, COc1cc(-c2nnc(NC(=O)CS(=O)(=O)c3ccc(Cl)cc3)o2)cc(OC)c1OC 15.4%, Cc1ccc(C(=O)N2CCCc3ccccc32)c(Cl)c1 38%, Cc1ccc(C(=O)OC(C)CN2CCOCC2)cc1 (stereo not given) 57.5%, Oc1cccc(/C=N/Nc2ccc(Cl)nn2)c1O 18.5%, COc1ccccc1C1C(C#N)=C(N)Oc2c1c(-c1ccccc1)nn2-c1ccccc1 (stereo not given) 43.4%, CCOc1cccc(=O)c2c(C)n(CC3CCCO3)c(C)c12 (stereo not given) 19.8%, CC1(OC(=O)C2CCCC2)C(=O)C=C2C=C(c3ccc(C#N)cc3)OC=C2C1=O (stereo not given) 13.4%, CC(=NCc1ccc2c(c1)OCO2)C1=C(O)c2ccccc2C1=O 14.5%, O=C(OCCOc1ccccc1F)c1cc(S(=O)(=O)N2CCOCC2)ccc1F 13.4%, O=C(NNC(=O)c1ccccc1O)c1ccccc1O 27.2%, O=C(O)CCC(=O)Nc1ccc(N2CCOCC2)cc1 17.1%, Cc1ccccc1NCC(=O)N/N=C\c1ccc([N+](=O)[O-])s1 19.6%, Cc1ccc(S(=O)(=O)/N=C2\C=C(NS(=O)(=O)c3ccc(C)cc3)C(=O)c3ccccc32)cc1 14.9%, CCOc1c(Br)cc(/C=C2\C(=O)N(CCC#N)N=C2C)cc1OC 36%

inhibition, inactive:
O=C(NCCCc1ccccc1)[C@H](Cc1ccccc1)NC1(C(=O)NCCc2c[nH]c3ccccc23)CCC1 -0.75%, Cc1ccnc(NS(=O)(=O)c2ccc(NC(=O)c3ccc(S(=O)(=O)N4CCOCC4)cc3)cc2)n1 -0.6%, COC(CNC(=O)[C@H](Cc1ccccc1)NC1(C(=O)NC2CCCCC2)CCCCC1)OC 2.51%, COC(=O)C12C=C3CC(c4ccccc4)=C3C(=O)N1Cc1[nH]c3ccccc3c1C2 (stereo not given) -0.02%, COC(=O)[C@]12C[C@H](CC(=O)NCc3cccc4ccccc34)C(=O)N(CCc3ccc(OC)c(OC)c3)C1=C[C@H](C1CCCC1)O[C@@H]2C 3.8%, Cc1ccc2c(c1)N(CC(=O)N1CCCc3ccccc31)C(=O)C(C)O2 (stereo not given) 4.28%, O=C(COC(=O)c1cc(S(=O)(=O)N2CCOCC2)ccc1F)NC1CC1 1.33%, Cc1ccccc1NC(=O)Cn1nnc(-c2ccccc2F)n1 3.47%, CCOc1ccc(-n2c(SCC(=O)Nc3cc(C)c(NC(=O)c4ccccc4)cc3OC)nnc2-c2cccs2)cc1 1.97%, CCOC(=O)[C@]12CCCCC/C=C\1N(Cc1ccc(OC)cc1)C(=O)[C@H]2CC(=O)NCc1ccc(C)o1 -2.04%, CC(C)(C)OC(=O)NCc1cc(F)ccc1/C=C/S(=O)(=O)NCCc1ccccc1 1.04%, CSc1ccc(C=Nn2c(-c3ccc(F)cc3)n[nH]c2=S)cc1 1.18%, CC(CCN1CCC(C(O)(c2ccccc2)c2ccccc2)CC1)Oc1ccc(Cl)cc1 (stereo not given) -0.76%, C/C(=N\NC(=O)c1cccc(N2CCCC2=O)c1)c1ccc(N)cc1 -2.92%, CN1CCN(C(=O)/C(=C\c2cccs2)NC(=O)c2cccs2)CC1 -1.57%, Cc1nc(SCC(=O)c2ccccc2)c([N+](=O)[O-])[nH]1 -5.1%, O=C(CSc1nc2c(c(=O)[nH]1)CCCC2)N1CCCCC1 3.68%, CN(CCO)c1cccc2c1S(=O)(=O)N(Cc1cn(Cc3ccc(C(F)(F)F)cc3)nn1)Cc1ccccc1O2 5.32%, CC(=O)C1(C(=O)Nc2nccs2)CC(c2ccccc2C(F)(F)F)=NO1 (stereo not given) 1.17%, Cc1ccc(-n2c(SCC(=O)Nc3cccc4ccccc34)nnc2-c2ccccn2)cc1 -0.35%, COc1ccc(/C=C2\CC3(OC(C)=O)CCCN2C3)cc1 (stereo not given) -2.77%, CC(C)(C)OC(=O)NCCc1ccccc1/C=C/S(=O)(=O)NCc1ccc(F)cc1 -1.63%, COC(=O)c1ccc(COc2ccc(/C=C/C(=O)c3ccc(OC)c(CSCC(=O)O)c3)cc2OC)cc1 1.77%, Cc1cccc2cc3c(N)c(C(=O)N4CCCc5ccccc54)sc3nc12 1.54%, C=C(C)C#CC(Cc1ccccc1)NCC1CC1 (stereo not given) -6.26%, O=C(CSc1nnc(COc2ccccc2)n1-c1ccc(Cl)cc1)Nc1ccc2c(c1)OCO2 -1.91%, CC(CCN1CCC(C(O)(c2ccccc2)c2ccccc2)CC1)Oc1ccc(C(F)(F)F)cc1 (stereo not given) -3.25%, Cc1sc2ncnc(SCC(=O)Nc3ccc(CN4CCCC4)cc3)c2c1C -2.64%, O=C(NNC(=S)NC1CCCCC1)c1ccccc1Cl 0.05%, COc1cccc(CNC(=O)CNS(=O)(=O)c2ccc3nc(C)sc3c2)c1OC 2.85%, O=C(NCc1cccs1)C1CCN(S(=O)(=O)c2ccccc2[N+](=O)[O-])CC1 3.07%, CC(O)c1nc2ccccc2n1Cc1ccc([N+](=O)[O-])cc1 (stereo not given) 0.5%, COC1=C[C@H](C(=O)NCCNC(C)=O)[C@H](C)[C@@H](c2ccccc2)CC1=O -0.49%, COc1ccc(C2Nc3ccccc3C(=O)N2Cc2cccs2)cc1COc1c(C)cccc1C (stereo not given) -0.72%, Nc1[nH]c(/C=C2/CCCCC2n2[nH]c(=O)n(-c3ccccc3)c2=O)c(Cc2ccccc2)[n+]1Cc1ccccc1 (stereo not given) 3.55%, Cc1c(C)c2c(OCC(=O)N[C@@H](C(=O)O)c3ccccc3)cc3c(c2oc1=O)CCC(C)(C)O3 -4.85%, COc1ccc2c(C)cc(SCC(=O)NCC3CCCO3)nc2c1 (stereo not given) 5.4%, CC(C)CNS(=O)(=O)CC1NCCc2ccccc21 (stereo not given) -2.87%, O=C(CNC(=O)c1ccccc1)OC(C(=O)Nc1cc([N+](=O)[O-])ccc1F)c1ccccc1 (stereo not given) -3.25%, CC(C)N1CCCCC(NC(=O)c2ccc3ccccc3c2)C1=O (stereo not given) 0.96%, Cc1ccsc1/C=N/NC(=O)Cc1cc(=O)[nH][nH]1 -1.18%, CCOC(=O)[C@]12CCCC=C1N(CCCOC)C(=O)[C@@H]2CC(=O)N1CCOCC1 4.81%, Cc1cc(=O)oc2c3c(cc(OCC(=O)NCC(O)c4ccccc4)c12)OC(C)(C)CC3 (stereo not given) -5.46%, CCc1cc2c(NC3CCCC3)ncnc2s1 -1.83%, COc1ccc(N2CCN(CCNS(=O)(=O)c3ccc(Cl)s3)CC2)cc1 -1.84%, COC(=O)[C@H](C(C)C)N(CCc1cn(Cc2ccccc2)nn1)S(=O)(=O)c1ccc(F)cc1Br -1.7%, Cc1c(C#N)c(NC(=O)c2ccccc2)n(Cc2ccccc2)c1C 0.96%, Cc1ccccc1CN1CCCCC(NC(=O)c2cccc(C#N)c2)C1=O (stereo not given) -3.73%, Nn1c(SCC(=O)N2c3ccccc3Sc3ccccc32)nnc1-c1n[nH]c2c1CCC2 -0.96%, Cc1cccc(C(=O)OC(C)CN2CCCC2)c1 (stereo not given) 1.96%, O=C(CN1CCC(NC(=O)NCc2ccccc2)CC1)Nc1ccc2c(c1)OCCO2 0.58%, FC(F)(F)c1cccc(NC(=S)OC2CCC23CCC(c2ccccc2)CC3)c1 (stereo not given) 2.54%, COC(=O)C[C@@H]1CC[C@H]2[C@@H](COc3ccc(NS(=O)(=O)CC(F)(F)F)cc3C(=O)N2C)O1 -3.99%, C=CCN1C(=O)[C@@H](CC(=O)N2CCN(C(=O)c3ccco3)CC2)[C@]2(C(=O)OC)CCCCC=C12 -3.78%, Cc1ccc(OCc2nnc(SC/C=C/c3ccccc3)n2Cc2ccco2)cc1 1.59%, CC1CCN(C(=O)COC(=O)CCC(=O)c2cccs2)CC1 0.03%, C=CCN1[C@@H](Cc2ccccc2)COc2cccc(N3CCSCC3)c2S1(=O)=O 1.03%, O=C(CSc1nnc(-c2ccccn2)n1-c1ccc(Cl)cc1)Nc1ccccc1-c1ccccc1 -2.85%, Fc1ccc2nc(COCc3nc4ccc(F)cc4[nH]3)[nH]c2c1 0.7%, CCCCNC(=O)C[C@H]1C(=O)N(Cc2ccc(OC)cc2)C2=CCCC[C@@]21C(=O)OCC -5.02%, COc1ccc(-c2cc(-c3nnc(SCC(=O)Nc4cccc5ccccc45)n3N)[nH]n2)cc1 -3.91%, Cc1ccc(S(=O)(=O)N/N=C(\c2ccccc2)C2CC2)cc1 0.27%, O=C(CSc1nc2ccccc2n1Cc1ccccc1Cl)N/N=C\c1c[nH]c2ccccc12 5.76%, O=C(OCC#CCSc1nnc(-c2ccco2)o1)c1ccc(F)cc1 -2.28%, CC(=O)Nc1ccc(OC[C@@H](O)CN2CCC(C(O)(c3ccccc3)c3ccccc3)CC2)cc1 -1.09%, COC(=O)[C@@]12CCCCC3=C1N(CCC3)C(=O)[C@H]2CC(=O)NCc1cccc2ccccc12 0.3%, Cc1ccc(NC(=O)c2cc(C)nn2-c2ccccc2)c(C)c1 -1.51%
